Reference: ChEMBL document CHEMBL4513136, “CO-ADD screening of CSIC (Spain) compounds”
Measured potencies and affinities stand elsewhere.

Each compound was assayed on Staphylococcus aureus. Settings: Concentration 32 ug.mL-1; ASSAY_TEST Inhibition of Bacterial Growth; detection method Absorption (OD600); MEDIA CAMHB; plate type 384well; NBS; CORNING #3640; time 18 hr.
In the case of `COc1ccc(OC)c(C(=O)CCc2ccccc2O)c1`, the Inhibition is reported as 15.3%.
For `COc1ccc(OC)c(C(=O)/C=C/c2ccc(O)cc2)c1`, the Inhibition was 10.84%.
Compound `Oc1ccc(-n2cc(-c3cc(O)ccc3O)nn2)cc1` has an Inhibition of 19.08%.
With `CC1C(=O)N(Cc2ccc(OCCN3CCOCC3)cc2)C1(Cc1ccccc1)C(=O)O` (configuration not stated) the Inhibition was 11.78%.
`Oc1ccc(O)c(-c2cn(-c3ccc(O)c(O)c3)nn2)c1` showed an Inhibition of 34.68%.
`COc1ccc(OC)c(CC(=O)Nc2cc(OC)ccc2OC)c1` showed an Inhibition of 27.17%.
`O=C(/C=C/c1c[nH]c2ccc(O)cc12)c1cc(O)ccc1O` gave an Inhibition of 20.75%.
Compound `COc1ccccc1/C=C/C(=O)c1cc(OC)c(OC)cc1OC` has an Inhibition of 26.72%.
For `COc1ccc(OC)c(-c2cn(-c3ccc(OC)c(OC)c3)nn2)c1`, the Inhibition was -11.96%.
`COC(=O)C1(Cc2ccc(OCc3c(Cl)cccc3Cl)cc2)C(C)C(=O)N1Cc1ccc(OC)cc1` (configuration not stated) was tested, and the Inhibition was 19.17%.
Compound `O=C(CCc1ccc(O)cc1O)c1cc(O)ccc1O` has an Inhibition of 23.73%.
With `COc1ccc(OC)c(C(=O)/C=C/c2ccccc2O)c1` the Inhibition was 11.52%.
Work on `COc1ccc(OC)c(NC(=O)Nc2ccc(OC)cc2OC)c1` yielded an Inhibition of 5.98%.
`O=C(OCc1ccccc1)N1C(=O)C(c2ccccc2NC(=O)C(F)(F)F)=C(O)C1Cc1ccccc1` (configuration not stated) showed an Inhibition of 36.54%.
Work on `COc1ccc(OC)c(CC(=O)Nc2ccc(OC)cc2OC)c1` yielded an Inhibition of 26.56%.
In the case of `COc1ccc(CN2C(=O)C(C)C2(Cc2cn(C(=O)OC(C)(C)C)c3ccccc23)C(=O)OC(C)(C)C)cc1` (configuration not stated), the Inhibition is reported as 27.02%.
`O=C(/C=C/c1ccccc1O)c1cc(O)c(O)cc1O` gave an Inhibition of 26.82%.
Work on `COc1ccc(OC)c(C(=O)/C=C/c2c[nH]c3ccc(OC)cc23)c1` yielded an Inhibition of 20.69%.
`O=C(Cc1cc(O)ccc1O)Nc1cc(O)ccc1O` gave an Inhibition of 22.67%.
With `COc1ccc(NC(=O)Cc2cc(OC)ccc2OC)cc1` the Inhibition was 31.14%.
For `O=C(Cc1cc(O)ccc1O)Nc1ccc(O)cc1`, the Inhibition was 29.77%.
Compound `COC(=O)c1c(C(Cc2ccccc2)NC(=O)OCc2ccccc2)[nH]c2ccccc12` (configuration not stated) has an Inhibition of 22.9%.
Compound `COc1ccc(OC)c(C(=O)CCc2ccc(O)cc2)c1` has an Inhibition of 16.63%.
Compound `COc1ccc(C(=O)/C=C/c2ccc(OC)cc2OC)cc1` has an Inhibition of 6.51%.
`O=C(Cc1cc(O)ccc1O)Nc1ccc(O)cc1O` was tested, and the Inhibition was 17.97%.
`O=C(Nc1ccc(O)cc1O)Nc1cc(O)ccc1O` was tested, and the Inhibition was 10.74%.

These compounds were tested on Escherichia coli. Settings: Concentration 32 ug.mL-1; ASSAY_TEST Inhibition of Bacterial Growth; detection method Absorption (OD600); MEDIA CAMHB; plate type 384well; NBS; CORNING #3640; time 18 hr.
`COc1ccc(OC)c(C(=O)CCc2ccccc2O)c1` was tested, and the Inhibition was -20.89%.
`COc1ccc(OC)c(C(=O)/C=C/c2ccc(O)cc2)c1` showed an Inhibition of -21.08%.
With `Oc1ccc(-n2cc(-c3cc(O)ccc3O)nn2)cc1` the Inhibition was -16.85%.
`CC1C(=O)N(Cc2ccc(OCCN3CCOCC3)cc2)C1(Cc1ccccc1)C(=O)O` (configuration not stated) was tested, and the Inhibition was -10.5%.
Compound `Oc1ccc(O)c(-c2cn(-c3ccc(O)c(O)c3)nn2)c1` has an Inhibition of -12.66%.
In the case of `COc1ccc(OC)c(CC(=O)Nc2cc(OC)ccc2OC)c1`, the Inhibition is reported as -12.93%.
With `O=C(/C=C/c1c[nH]c2ccc(O)cc12)c1cc(O)ccc1O` the Inhibition was -12.64%.
`COc1ccccc1/C=C/C(=O)c1cc(OC)c(OC)cc1OC` showed an Inhibition of -13.16%.
For `COc1ccc(OC)c(-c2cn(-c3ccc(OC)c(OC)c3)nn2)c1`, the Inhibition was -27.73%.
Work on `COC(=O)C1(Cc2ccc(OCc3c(Cl)cccc3Cl)cc2)C(C)C(=O)N1Cc1ccc(OC)cc1` (configuration not stated) yielded an Inhibition of -12.56%.
In the case of `O=C(CCc1ccc(O)cc1O)c1cc(O)ccc1O`, the Inhibition is reported as -20.02%.
`COc1ccc(OC)c(C(=O)/C=C/c2ccccc2O)c1` showed an Inhibition of -22.92%.
`COc1ccc(OC)c(NC(=O)Nc2ccc(OC)cc2OC)c1` was tested, and the Inhibition was -17.47%.
`O=C(OCc1ccccc1)N1C(=O)C(c2ccccc2NC(=O)C(F)(F)F)=C(O)C1Cc1ccccc1` (configuration not stated) showed an Inhibition of -6.54%.
Compound `COc1ccc(OC)c(CC(=O)Nc2ccc(OC)cc2OC)c1` has an Inhibition of -12.34%.
With `COc1ccc(CN2C(=O)C(C)C2(Cc2cn(C(=O)OC(C)(C)C)c3ccccc23)C(=O)OC(C)(C)C)cc1` (configuration not stated) the Inhibition was -6.98%.
For `O=C(/C=C/c1ccccc1O)c1cc(O)c(O)cc1O`, the Inhibition was -8.37%.
Compound `COc1ccc(OC)c(C(=O)/C=C/c2c[nH]c3ccc(OC)cc23)c1` has an Inhibition of -14.33%.
For `O=C(Cc1cc(O)ccc1O)Nc1cc(O)ccc1O`, the Inhibition was -14.95%.
`COc1ccc(NC(=O)Cc2cc(OC)ccc2OC)cc1` gave an Inhibition of -11.77%.
Work on `O=C(Cc1cc(O)ccc1O)Nc1ccc(O)cc1` yielded an Inhibition of -10.96%.
With `COC(=O)c1c(C(Cc2ccccc2)NC(=O)OCc2ccccc2)[nH]c2ccccc12` (configuration not stated) the Inhibition was -13.62%.
`COc1ccc(OC)c(C(=O)CCc2ccc(O)cc2)c1` gave an Inhibition of -22.53%.
Work on `COc1ccc(C(=O)/C=C/c2ccc(OC)cc2OC)cc1` yielded an Inhibition of -22.4%.
For `O=C(Cc1cc(O)ccc1O)Nc1ccc(O)cc1O`, the Inhibition was -13.2%.
For `O=C(Nc1ccc(O)cc1O)Nc1cc(O)ccc1O`, the Inhibition was -13.5%.
